# Source: PubChem BioAssay (EPA / NIEHS)
# Values joined by “and” are separate entries in the source; they are usually repeats but may differ in a detail not shown here. Identical values can stand only once. Results filed as inconclusive are left out. Active and inactive are the calls of the source. Rule for the calls: active = hit-call score of the fitted dose curve at least 0.9, where 1 is the maximum; inconclusive = response in the unintended direction; inactive = score below 0.9.
# What was measured:
# [1] = biological target: D(1A) dopamine receptor (Homo sapiens) (UniProt P21728); assay: NVS_GPCR_hDRD1: NovaScreen (NVS) G Protein-Coupled Receptor Assay for human Dopamine Receptor D1 (DRD1) (AID 2283269)
# Method in brief: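 Cell-free competition with radioligand, filter-trapped and scintillation-counted 1 h post-dose, using HEK293-derived human D1 preparation. Duplicate single-point testing at 25 uM first, then concentration series for actives; DMSO served as baseline, loss-of-signal scored.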
# [2] = biological target: Muscarinic acetylcholine receptor M3 (Homo sapiens) (UniProt P20309); assay: NVS_GPCR_hM3: NovaScreen (NVS) G Protein-Coupled Receptor Assay for human Muscarinic, M3 Receptor (AID 2283272)
# Method in brief: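 Radioligand displacement binding on human M3 receptor in CHO-derived membranes, 1 h incubation, filter-based scintillation counting. Primary screen in duplicate at 25 uM; actives followed up in concentration series; loss of signal versus DMSO.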
# [3] = biological target: Muscarinic acetylcholine receptor M2 (Homo sapiens) (UniProt P08172); assay: NVS_GPCR_hM2: NovaScreen (NVS) G Protein-Coupled Receptor Assay for human Muscarinic, M2 Receptor (AID 2283273)
# Method in brief: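 Cell-free radioligand binding using membranes from CHO cells expressing the receptor; filter-based scintillation counting after 1 hour of compound exposure. Loss of specific binding relative to DMSO baseline; primary screen at 25 uM in duplicate, actives then run in concentration series.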
# [4] = biological target: human Muscarinic, M4 Receptor, CHRM4 (gene 1132) (UniProt P08173); assay: NVS_GPCR_hM4: NovaScreen (NVS) G Protein-Coupled Receptor Assay for human Muscarinic, M4 Receptor (AID 2283274)
# Method in brief: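 Cell-free radioligand displacement using CHO-derived human M4 receptor protein, 1 h after dosing; bound radioactivity by filtration and scintillation counting. Primary screen single 25 uM duplicate, actives followed in concentration series.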
# [5] = biological target: Neuropeptide Y receptor type 2 (Homo sapiens) (UniProt P49146); assay: NVS_GPCR_hNPY2: NovaScreen (NVS) G Protein-Coupled Receptor Assay for human Neuropeptide Receptor Y2 (NPY2) (AID 2283277)
# Method in brief: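 Radioligand binding on membranes extracted from SK-N-MC cells, cell-free, read 1 h after dosing by filter-based scintillation counting. Loss of signal vs DMSO. Primary screen in duplicate at 25 uM; actives followed up in concentration-response up to 50 uM.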
# [6] = biological target: human Thromboxane A2 Receptor (TXA2), TBXA2R (gene 6915) (UniProt P21731); assay: NVS_GPCR_hTXA2: NovaScreen (NVS) G Protein-Coupled Receptor Assay for human Thromboxane A2 Receptor (TXA2) (AID 2283282);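 note: actives reduce bound radioligand signal relative to DMSO baseline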
# Method in brief: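 Biochem binding, human platelets, cell-free; competitive radioligand displacement; 1 h; filter radiodetection. 25 uM duplicate primary, conc. series secondary; DMSO neg. ctrl.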
# [7] = biological target: human Orphanin, Opioid Related Nociceptin Receptor 1 (ORL1), OPRL1 (gene 4987) (UniProt P41146); assay: NVS_GPCR_hORL1: NovaScreen (NVS) G Protein-Coupled Receptor Assay for human Orphanin, Opioid Related Nociceptin Receptor 1 (ORL1) (AID 2283283)
# Method in brief: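 Filter-based radioligand displacement with receptor extracted from HEK293 cells, read 1 hour after dosing by scintillation counting. Duplicate single-point screen at 25 uM; qualifying chemicals then run in concentration-response to 50 uM, analysed relative to DMSO.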
# [8] = biological target: mouse Cholecystokinin, CCK1 Receptor (CCKA), Cckar (gene 12425) (UniProt O08786); assay: NVS_GPCR_mCCKAPeripheral: NovaScreen (NVS) G Protein-Coupled Receptor Assay for mouse Cholecystokinin, CCK1 Receptor (CCKA) (AID 2283285)
# Method in brief: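 Radioligand competitive displacement on mouse pancreatic membranes, 2 h incubation; filter-based scintillation counting, loss of signal versus DMSO. Single-concentration screen at 25 uM in duplicate, actives retested in concentration-response up to 50 uM.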
# [9] = system: rabbit Platelet Activating Factor Receptor (PAF), gene 100354046; assay: NVS_GPCR_rabPAF: NovaScreen (NVS) G Protein-Coupled Receptor Assay for rabbit Platelet Activating Factor Receptor (PAF) (AID 2283287)
# Method in brief: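 Rabbit platelet membrane preparation; radioligand displacement read by filter-based scintillation counting 1 h after dosing, loss of signal versus DMSO. Primary screen in duplicate at 25 uM, actives followed up in concentration series.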
# [10] = system: 5-hydroxytryptamine receptor 2C (pig); assay: NVS_GPCR_p5HT2C: NovaScreen (NVS) G Protein-Coupled Receptor Assay for pig Serotonin, 5-Hydroxytryptamine Receptor 2C (5HT2C) (AID 2283288)
# Method in brief: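 Pig choroid plexus membranes; radioligand competitive binding, filter-based scintillation counting, read 1 h after dosing. Primary screen in duplicate at 25 uM; actives then run as concentration series; loss of signal versus DMSO baseline.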
# [11] = biological target: rat Adrenergic, Alpha 1, Non-selective Receptor (Adra1), Adra1a (gene 29412) (UniProt P43140); assay: NVS_GPCR_rAdra1_NonSelective: NovaScreen (NVS) G Protein-Coupled Receptor Assay for rat Adrenergic, Alpha 1, Non-selective Receptor (Adra1) (AID 2283289)
# Method in brief: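 Rat forebrain membranes; radioligand displacement read by filter-based scintillation counting 1 h after dosing. Primary screen in duplicate at 25 uM; hits (e.g. ≥30% inhibition) rerun as concentration–response to 50 uM max. Fitted versus DMSO.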
# [12] = biological target: human Opioid Receptor Mu (Opiate Mu), OPRM1 (gene 4988) (UniProt P35372); assay: NVS_GPCR_hOpiate_mu: NovaScreen (NVS) G Protein-Coupled Receptor Assay for human Opioid Receptor Mu (Opiate Mu) (AID 2283290);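 note: hits lower bound tracer signal versus DMSO meaning displacement of the ligand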
# Method in brief: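 Primary screen in duplicate at 25 uM, with actives followed in concentration series. CHO-derived receptor membranes, cell-free; bound radioligand read by scintillation counting after filtration at 2.5 h, decrease scored against DMSO.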
# [13] = biological target: rat Serotonin, 5-Hydroxytryptamine Receptor 1 (5HT1), Non-Selective Binding, Htr1a (gene 24473) (UniProt P19327); assay: NVS_GPCR_r5HT1_NonSelective: NovaScreen (NVS) G Protein-Coupled Receptor Assay for rat Serotonin, 5-Hydroxytryptamine Receptor 1 (5HT1), Non-Selective Binding (AID 2283286)
# Method in brief: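 Rat cortical membranes, radioligand displacement, 1 h incubation, read by filter scintillation. Primary screen in duplicate at 25 uM. Hits (e.g. ≥30% inhibition) went to concentration-response up to 50 uM, fitted as loss of binding versus DMSO.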
# [14] = biological target: mouse Cholecystokinin, CCK2 Receptor (CCKB), Cckbr (gene 12426) (UniProt P56481); assay: NVS_GPCR_mCKKBCentral: NovaScreen (NVS) G Protein-Coupled Receptor Assay for mouse Cholecystokinin, CCK2 Receptor (CCKB) (AID 2283293)
# Method in brief: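 Radioligand displacement binding on mouse forebrain membranes, 2 h exposure, filter-based scintillation counting. Primary screen in duplicate at 25 uM; actives (e.g. ≥30% inhibition) retested in concentration-response up to 50 uM; loss of binding signal relative to DMSO.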
# [15] = biological target: human Neurotensin Receptor (NTS), NTSR1 (gene 4923) (UniProt P30989); assay: NVS_GPCR_hNTS: NovaScreen (NVS) G Protein-Coupled Receptor Assay for human Neurotensin Receptor (NTS) (AID 2283279)
# Method in brief: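 Radioligand displacement on human NTSR1 protein from CHO cells, cell-free, 1 h, filter-based scintillation counting. Primary screen at 25 uM in duplicate; hits rerun in concentration-response up to 50 uM.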
# human Thromboxane A2 Receptor (TXA2), TBXA2R (gene 6915), sequence (P21731 whole entry, looked up): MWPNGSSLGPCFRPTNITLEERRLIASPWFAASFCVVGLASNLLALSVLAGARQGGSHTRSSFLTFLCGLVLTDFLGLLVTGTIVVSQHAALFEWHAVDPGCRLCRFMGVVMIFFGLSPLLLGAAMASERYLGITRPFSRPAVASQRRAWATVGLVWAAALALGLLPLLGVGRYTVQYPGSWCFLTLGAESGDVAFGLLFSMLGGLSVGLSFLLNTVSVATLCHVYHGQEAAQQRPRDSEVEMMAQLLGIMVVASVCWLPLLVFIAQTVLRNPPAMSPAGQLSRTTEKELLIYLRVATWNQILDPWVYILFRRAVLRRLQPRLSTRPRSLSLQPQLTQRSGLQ
# Neuropeptide Y receptor type 2 (Homo sapiens), sequence (P49146 whole entry, looked up): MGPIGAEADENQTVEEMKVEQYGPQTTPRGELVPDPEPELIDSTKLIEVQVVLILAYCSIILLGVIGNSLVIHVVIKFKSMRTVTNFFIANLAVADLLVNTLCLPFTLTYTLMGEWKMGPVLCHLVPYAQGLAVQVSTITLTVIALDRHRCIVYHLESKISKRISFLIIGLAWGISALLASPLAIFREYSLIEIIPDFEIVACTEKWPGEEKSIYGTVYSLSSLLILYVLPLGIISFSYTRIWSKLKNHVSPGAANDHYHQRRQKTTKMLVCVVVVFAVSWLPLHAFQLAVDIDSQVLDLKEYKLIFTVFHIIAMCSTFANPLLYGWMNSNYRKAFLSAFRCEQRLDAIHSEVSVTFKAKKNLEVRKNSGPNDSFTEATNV
# human Opioid Receptor Mu (Opiate Mu), OPRM1 (gene 4988), sequence (P35372 whole entry, looked up): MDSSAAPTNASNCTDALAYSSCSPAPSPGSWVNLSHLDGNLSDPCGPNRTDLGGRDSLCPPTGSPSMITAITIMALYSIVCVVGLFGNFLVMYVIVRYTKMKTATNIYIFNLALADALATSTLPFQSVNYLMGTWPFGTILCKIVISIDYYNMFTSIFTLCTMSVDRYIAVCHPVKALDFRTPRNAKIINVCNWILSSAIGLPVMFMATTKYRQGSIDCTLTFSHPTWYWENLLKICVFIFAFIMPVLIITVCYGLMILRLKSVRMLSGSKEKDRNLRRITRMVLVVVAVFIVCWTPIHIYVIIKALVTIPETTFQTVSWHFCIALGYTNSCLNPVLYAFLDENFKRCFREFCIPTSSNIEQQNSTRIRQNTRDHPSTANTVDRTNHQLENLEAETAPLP
# rat Adrenergic, Alpha 1, Non-selective Receptor (Adra1), Adra1a (gene 29412), sequence (P43140 whole entry, looked up): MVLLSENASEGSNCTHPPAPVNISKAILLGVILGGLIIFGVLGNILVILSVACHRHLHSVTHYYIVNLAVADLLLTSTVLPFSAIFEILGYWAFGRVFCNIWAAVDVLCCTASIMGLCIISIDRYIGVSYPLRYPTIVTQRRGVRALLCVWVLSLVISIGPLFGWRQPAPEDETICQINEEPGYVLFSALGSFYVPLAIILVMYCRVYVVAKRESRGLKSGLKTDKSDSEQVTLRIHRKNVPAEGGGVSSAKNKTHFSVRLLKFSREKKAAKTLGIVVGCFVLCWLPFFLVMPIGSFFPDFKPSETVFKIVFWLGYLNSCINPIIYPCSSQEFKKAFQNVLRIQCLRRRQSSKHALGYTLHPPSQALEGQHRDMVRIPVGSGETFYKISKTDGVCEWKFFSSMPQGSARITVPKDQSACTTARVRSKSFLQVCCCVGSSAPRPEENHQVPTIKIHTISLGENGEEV
# mouse Cholecystokinin, CCK2 Receptor (CCKB), Cckbr (gene 12426), sequence (P56481 whole entry, looked up): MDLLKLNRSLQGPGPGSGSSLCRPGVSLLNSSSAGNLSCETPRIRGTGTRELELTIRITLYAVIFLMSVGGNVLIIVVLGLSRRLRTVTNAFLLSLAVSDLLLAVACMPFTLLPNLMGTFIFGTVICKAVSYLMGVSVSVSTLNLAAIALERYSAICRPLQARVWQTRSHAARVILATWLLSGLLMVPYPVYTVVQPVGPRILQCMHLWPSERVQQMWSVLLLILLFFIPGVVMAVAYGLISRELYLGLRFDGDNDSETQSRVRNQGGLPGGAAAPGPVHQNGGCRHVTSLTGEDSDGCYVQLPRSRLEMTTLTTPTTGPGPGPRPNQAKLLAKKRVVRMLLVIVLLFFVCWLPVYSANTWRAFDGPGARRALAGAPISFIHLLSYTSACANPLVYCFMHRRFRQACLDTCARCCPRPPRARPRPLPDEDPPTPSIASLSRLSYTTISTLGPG
# mouse Cholecystokinin, CCK1 Receptor (CCKA), Cckar (gene 12425), sequence (O08786 whole entry, looked up): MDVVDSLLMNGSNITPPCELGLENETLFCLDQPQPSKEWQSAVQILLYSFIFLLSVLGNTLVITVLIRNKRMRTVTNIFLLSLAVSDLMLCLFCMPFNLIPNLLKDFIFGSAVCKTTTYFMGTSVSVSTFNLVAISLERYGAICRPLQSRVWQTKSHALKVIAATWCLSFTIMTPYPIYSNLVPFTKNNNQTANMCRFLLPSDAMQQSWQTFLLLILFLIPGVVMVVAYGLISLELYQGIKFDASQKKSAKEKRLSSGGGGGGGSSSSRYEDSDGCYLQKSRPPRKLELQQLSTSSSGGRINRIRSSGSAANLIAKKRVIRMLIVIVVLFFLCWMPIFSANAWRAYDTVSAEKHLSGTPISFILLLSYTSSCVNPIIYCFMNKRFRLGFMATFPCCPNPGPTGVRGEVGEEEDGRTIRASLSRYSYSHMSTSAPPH
# human Orphanin, Opioid Related Nociceptin Receptor 1 (ORL1), OPRL1 (gene 4987), sequence (P41146 whole entry, looked up): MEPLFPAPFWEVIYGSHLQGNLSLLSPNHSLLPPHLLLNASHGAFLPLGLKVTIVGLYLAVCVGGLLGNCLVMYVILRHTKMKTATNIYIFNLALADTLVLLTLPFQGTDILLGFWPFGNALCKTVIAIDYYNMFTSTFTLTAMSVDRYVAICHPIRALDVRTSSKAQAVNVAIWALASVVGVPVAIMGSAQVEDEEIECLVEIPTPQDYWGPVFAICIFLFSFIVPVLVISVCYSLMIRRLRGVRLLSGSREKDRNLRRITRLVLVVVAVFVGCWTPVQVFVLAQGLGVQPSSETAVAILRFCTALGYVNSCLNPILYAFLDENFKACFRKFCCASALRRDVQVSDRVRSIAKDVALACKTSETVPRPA
# human Muscarinic, M4 Receptor, CHRM4 (gene 1132), sequence (P08173 whole entry, looked up): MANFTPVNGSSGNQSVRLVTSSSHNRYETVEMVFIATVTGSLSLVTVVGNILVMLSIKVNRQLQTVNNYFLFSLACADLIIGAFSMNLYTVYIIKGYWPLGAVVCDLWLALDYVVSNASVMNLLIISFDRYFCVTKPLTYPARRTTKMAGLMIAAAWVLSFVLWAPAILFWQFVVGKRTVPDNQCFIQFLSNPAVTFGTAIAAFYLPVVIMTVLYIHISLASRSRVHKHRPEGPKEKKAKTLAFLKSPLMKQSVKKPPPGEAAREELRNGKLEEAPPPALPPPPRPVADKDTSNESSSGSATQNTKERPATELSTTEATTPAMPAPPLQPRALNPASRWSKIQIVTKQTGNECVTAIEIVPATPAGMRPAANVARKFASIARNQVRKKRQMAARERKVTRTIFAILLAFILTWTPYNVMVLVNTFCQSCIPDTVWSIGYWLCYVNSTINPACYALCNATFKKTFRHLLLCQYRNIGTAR
# rat Serotonin, 5-Hydroxytryptamine Receptor 1 (5HT1), Non-Selective Binding, Htr1a (gene 24473), sequence (P19327 whole entry, looked up): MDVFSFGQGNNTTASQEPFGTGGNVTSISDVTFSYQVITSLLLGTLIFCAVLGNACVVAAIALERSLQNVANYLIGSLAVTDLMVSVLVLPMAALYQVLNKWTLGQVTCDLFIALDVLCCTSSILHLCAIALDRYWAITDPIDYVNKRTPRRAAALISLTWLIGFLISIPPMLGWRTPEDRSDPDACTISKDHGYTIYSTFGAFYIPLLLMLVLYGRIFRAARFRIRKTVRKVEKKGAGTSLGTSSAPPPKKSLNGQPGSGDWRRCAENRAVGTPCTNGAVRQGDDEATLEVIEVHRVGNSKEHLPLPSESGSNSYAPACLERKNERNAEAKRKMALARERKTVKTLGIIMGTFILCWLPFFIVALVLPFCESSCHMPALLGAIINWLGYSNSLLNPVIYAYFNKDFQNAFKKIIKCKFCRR
# D(1A) dopamine receptor (Homo sapiens), sequence (P21728 whole entry, looked up): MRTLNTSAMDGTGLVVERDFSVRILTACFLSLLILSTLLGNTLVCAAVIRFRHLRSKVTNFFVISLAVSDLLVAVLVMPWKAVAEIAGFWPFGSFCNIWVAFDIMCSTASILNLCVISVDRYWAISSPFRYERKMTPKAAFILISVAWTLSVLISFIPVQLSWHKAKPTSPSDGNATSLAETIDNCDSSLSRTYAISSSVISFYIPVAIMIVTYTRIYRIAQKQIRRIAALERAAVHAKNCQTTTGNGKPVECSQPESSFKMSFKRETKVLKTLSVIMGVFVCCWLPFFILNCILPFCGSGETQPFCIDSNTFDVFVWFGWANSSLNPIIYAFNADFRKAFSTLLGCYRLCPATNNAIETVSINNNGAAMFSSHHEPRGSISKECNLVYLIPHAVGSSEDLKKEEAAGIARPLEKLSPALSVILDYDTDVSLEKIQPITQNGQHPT
# Muscarinic acetylcholine receptor M2 (Homo sapiens), sequence (P08172 whole entry, looked up): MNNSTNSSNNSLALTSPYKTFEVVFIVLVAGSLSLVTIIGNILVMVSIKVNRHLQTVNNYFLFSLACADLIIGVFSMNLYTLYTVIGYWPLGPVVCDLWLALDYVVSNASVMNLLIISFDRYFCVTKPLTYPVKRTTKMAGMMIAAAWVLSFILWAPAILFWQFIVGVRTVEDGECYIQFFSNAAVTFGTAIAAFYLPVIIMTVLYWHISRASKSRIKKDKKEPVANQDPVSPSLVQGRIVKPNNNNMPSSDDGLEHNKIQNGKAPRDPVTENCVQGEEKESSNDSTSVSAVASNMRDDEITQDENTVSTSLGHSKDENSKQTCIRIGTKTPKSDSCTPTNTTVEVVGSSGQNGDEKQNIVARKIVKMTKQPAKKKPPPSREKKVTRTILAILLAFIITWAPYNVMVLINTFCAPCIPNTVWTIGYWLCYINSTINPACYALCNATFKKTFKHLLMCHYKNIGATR
structure (smiles),measurement,setting,value
CCOC(=O)O[C@H](C)OC(=O)c1ccc2c(c1)cc(C(=O)NC1CCN(C(C)C)CC1)n2Cc1cc(-c2ccc(Cl)s2)on1,AC50,[1],1.75 µM (active)
same,AC50,[2],5.44 µM (active)
same,AC50,[3],3.64 µM (active)
same,AC50,[4],2.17 µM (active)
same,AC50,[5],0.0551 µM (active)
same,AC50,[6],23.6 µM (active)
same,AC50,[7],4.46 µM (active)
same,AC50,[8],22.9 µM (active)
same,AC50,[9],17.3 µM (active)
same,AC50,[10],21.3 µM (active)
same,AC50,[11],33.1 µM (active)
same,AC50,[12],2.94 µM (active)
CCN(Cc1cccc(S(=O)(=O)O)c1)c1ccc(C(=C2C=CC(=[N+](CC)Cc3cccc(S(=O)(=O)O)c3)C=C2)c2ccccc2S(=O)(=O)[O-])cc1,AC50,[6],8.17 µM (active)
CC(C)(C)c1cc(/C=C2\SC(N)=NC2=O)cc(C(C)(C)C)c1O,outcome,[10],inactive
CCCCCCCCN(C)CCCCCCCC,outcome,[4],inactive
CN(C[C@@H](CC[N+]12CCC(C3CCCCC3)(CC1)CC2)c1ccc(Cl)c(Cl)c1)C(=O)c1cc(C(F)(F)F)cc(C(F)(F)F)c1,AC50,[6],25 µM (active)
same,AC50,[10],25 µM (active)
same,AC50,[12],2.11 µM (active)
CO[C@H]1/C=C/O[C@@]2(C)Oc3c(C)c(O)c4c(O)c(c(/C=N/N5CCN(C)CC5)c(O)c4c3C2=O)NC(=O)/C(C)=C\C=C\[C@H](C)[C@H](O)[C@@H](C)[C@@H](O)[C@@H](C)[C@H](OC(C)=O)[C@@H]1C,AC50,[5],0.0867 µM (active)
same,outcome,[6],inactive
CC[C@@H]1C[C@H](N(Cc2cc(C(F)(F)F)cc(C(F)(F)F)c2)C(C)=O)c2cc(C(F)(F)F)ccc2N1C(=O)OC(C)C,outcome,[13],inactive
same,outcome,[9],inactive
CC/C(=C(/CC)c1ccc(O)cc1)c1ccc(O)cc1,AC50,[6],15.3 µM (active)
same,AC50,[7],11.4 µM (active)
same,AC50,[8],12.5 µM (active)
same,AC50,[10],22.1 µM (active)
same,outcome,[11],inactive
same,AC50,[12],5.64 µM (active) and 4.96 µM (active) and 10.7 µM (active)
same,AC50,[14],37.9 µM (active)
CCCCCCCCCCCO,outcome,[5],inactive
O=c1c(-c2ccc(O)cc2)coc2cc(O)cc(O)c12,outcome,[11],inactive
Clc1ccccc1C(c1ccccc1)(c1ccccc1)n1ccnc1,AC50,[9],0.621 µM (active)
same,outcome,[12],inactive
Cc1cc2c(cc1C(F)(F)F)N(C(=O)Nc1ccc(Oc3cccnc3C)nc1)CC2,AC50,[8],13.3 µM (active)
same,AC50,[10],0.00211 µM (active)
same,outcome,[12],inactive
CCCCCCCCOc1ccc(C(=O)c2ccccc2)c(O)c1,AC50,[6],25 µM (active)
O=C(O)Cn1c(=O)n(Cc2ccc(Br)cc2F)c(=O)c2ccc(Cl)cc21,outcome,[5],inactive
O=C1O[C@H]([C@@H](O)CO)C(O)=C1O,AC50,[6],8.76 µM (active)
CCCCOC(=O)c1ccc(O)cc1,AC50,[10],25 µM (active)
Oc1ccc2ccccc2c1,AC50,[10],9.86 µM (active)
CC1=CC(=O)/C(=C(/C)O)C(=O)O1,outcome,[13],inactive
c1ccc2n[nH]nc2c1,outcome,[10],inactive
CCCC(=O)OCCC(C)C,AC50,[15],15 µM (active)
same,outcome,[14],inactive
O=c1ccc2ccccc2o1,outcome,[10],inactive
CC[C@H](NC(=O)c1cc(F)ccc1NS(=O)(=O)c1cccc2cccnc12)c1ccccc1,outcome,[12],inactive
O=C(O)c1ccccc1-n1cc(C(=O)O)c(=O)c2cc(Nc3c(F)cc(F)cc3Cl)c(Cl)cc21,outcome,[14],inactive
